Records with an inconclusive call do not appear. Values without a mark were called inactive. Active and inactive are the calls of the source. The call rests on the fitted dose curve; in most records, active means well fitted inhibition curve with a large enough effect; inconclusive means small, poorly fitted or top-dose-only effect; inactive means flat fitted curve, though single readings scatter.
What follows are molecules tested against Calcium and integrin-binding protein 1 (Homo sapiens) (UniProt Q99828) (assay: Primary qHTS for Identification of Calcium Integrin Binding Protein 1 (CIB1) Competitor (AID 1508620;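 further: GST tagged CIB1 binding a fluorescein labelled alphaIIb integrin peptide tracer; top concentration of the series differs between compounds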)). Conditions: CIB1-GST / FITC-alphaIIb peptide fluorescence polarization; series mostly up to 57.7 µM; activity change, negative = inhibition: at the top concentration.
Sequence of Calcium and integrin-binding protein 1 (Homo sapiens) (Q99828 whole entry, looked up): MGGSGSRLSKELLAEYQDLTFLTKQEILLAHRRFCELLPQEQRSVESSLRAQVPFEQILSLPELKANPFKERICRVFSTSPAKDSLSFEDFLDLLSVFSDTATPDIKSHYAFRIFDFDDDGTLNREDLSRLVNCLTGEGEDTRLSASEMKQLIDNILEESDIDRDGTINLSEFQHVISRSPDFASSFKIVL
Outline: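 CIB1-GST (1 uM final) and compound incubated 15 min at room temperature before adding FITC-alphaIIb peptide tracer (100 nM final). Competition for binding read by fluorescence polarization (ex 480, em 540) after another 15 min at room temperature.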
On the % scale 0 is the no-effect control and ±100 the full control effect.

Compound | outcome | activity change, negative = inhibition [%]
CCN1CCN(C(=O)Cc2ccc(Nc3ncc(F)c(Nc4ccc(C(=O)Nc5ccccc5Cl)cc4)n3)cc2)CC1 | inactive | –
CC(N[C@H]1C[C@H]1c1ccccc1)c1ccc2c(c1)OCCO2 (stereo partly drawn) | inactive | –
CO[C@H]1CCC(O[C@H]2C[C@H]([C@]3(C)CC[C@]4(C[C@H](O)[C@@H](C)[C@@H]([C@@H](C)C=C(C)C(=O)[C@H](C)C[C@H](C)C(=O)O)O4)O3)O[C@]3(O[C@@H]([C@H]4O[C@@](O)(CO)[C@H](C)C[C@H]4C)C[C@H]3C)[C@H]2C)O[C@H]1C (stereo partly drawn) | – | -2.84
COC1=CC(C)=C[C@@H](C)[C@@H](O)[C@@H](C)CC(C)=CC=C[C@H](OC)[C@H]([C@@H](C)[C@@H](O)[C@H](C)[C@@]2(O)C[C@@H](O)[C@H](C)[C@@H](C(C)C)O2)OC1=O | – | 0.0575
COc1ccc(CC2NCCc3cc(OC)c(OC)cc32)cc1OC (stereo not drawn) | – | 1.87
C1=C2CCCN[C@H]2[C@@H]2C[C@H]1[C@@H]1CCCCN1C2 | – | -2.32
C[C@]12COC(=O)C[C@@H]1CC[C@@H]1[C@H]2CC[C@@]2(C)[C@H]1CC[C@]2(C)O | – | -0.75
CC(C)(O)C=CC(=O)[C@](C)(O)[C@H]1[C@H](O)C[C@]2(C)[C@@H]3CC=C4[C@@H](C=C(O)C(=O)C4(C)C)[C@]3(C)C(=O)C[C@@]12C | – | -2.55
C[C@]12CC[C@H]3[C@@H](CCC4=CC(=O)CC[C@@]43C)[C@H]1CC[C@H]2O | – | -1.48
CC(C)[C@]12O[C@@H]1[C@@H]1O[C@]13[C@]1(O[C@H]1C[C@@H]1C4=C(CC[C@@]13C)C(=O)OC4)[C@H]2O | – | -8.26
C#C[C@]1(O)C=C[C@@H]2[C@@H]3CCC4=CC(=O)CC[C@@H]4[C@H]3CC[C@@]21CC | – | -1.11
C=C[C@@H]1CN2CCC1C[C@H]2[C@H](O)c1ccnc2ccccc12 (stereo partly drawn) | – | 2.88
COC[C@H]1OC(=O)c2coc3c2[C@@]1(C)C1=C(C3=O)[C@@H]2CC[C@H](O)[C@@]2(C)C[C@@H]1OC(C)=O | – | -7.41
CN(C)NC(=O)CCC(=O)O | – | 0.888
O=C(Nc1ccncc1)C(=O)c1cn(Cc2ccc(Cl)cc2)c2ccccc12 | – | 2.97
C=C[C@@H]1CN2CCC1C[C@@H]2[C@@H](O)c1ccnc2ccccc12 (stereo partly drawn) | – | -1.41
CC(O)=C(C#N)C(=O)Nc1cc(Br)ccc1Br | – | -3.61
COc1ccc(C(=O)c2c(C)n(CCN3CCOCC3)c3cc(I)ccc23)cc1 | – | -14
C[C@@H]1CC[C@H]2[C@@H](C)C(=O)O[C@@H]3O[C@@]4(C)CC[C@H]1[C@]32OO4 | – | -0.496
CC(C)N(CCNC(=O)CN1CCCC1=O)C(C)C | inactive | –
CC(C)(C)c1cc(C=C(C#N)C#N)cc(Br)c1O | – | 1.15
N#C[C@H](O[C@@H]1O[C@H](CO[C@@H]2O[C@H](CO)[C@H](O)[C@H](O)[C@H]2O)[C@H](O)[C@H](O)[C@H]1O)c1ccccc1 | – | -8.06
CCCCCC[C@H]1C(=O)O[C@H](C)[C@H](NC(=O)c2cccc(NC=O)c2O)C(=O)O[C@@H](C)[C@@H]1OC(=O)CC(C)C | – | -6
CN1CCN(c2ccc([N+](=O)[O-])c3no[n+]([O-])c23)CC1 | inactive | –
CCCN1CCO[C@@H]2c3cc(O)ccc3OC[C@@H]21 | – | -14.8
C[C@]12CCC(=O)C(O)=C1CC[C@@H]1[C@H]3CCC(=O)[C@@]3(C)CC[C@@H]12 | – | -2.91
C[C@]12Cc3cn[nH]c3C[C@@H]1CC[C@@H]1[C@H]2CC[C@@]2(C)[C@H]1CC[C@]2(C)O | – | -4.6
COc1ccc2c(c1)CN(C)CC2c1ccc(Cl)c(Cl)c1 (stereo not drawn) | – | -2.6
